Reference: ChEMBL document CHEMBL1157539, “Thousands of chemical starting points for antimalarial lead identification” (Nature, 2010)

The compounds below were run on HepG2 (assay: GSK_TCMDC: Percent inhibition of human HepG2 cell line. Test compounds present at 10uM.).
Format: functional

Compared with CN(C)CCOc1ccc(-c2cc(-c3ccncc3)c(-c3ccc(Cl)c(O)c3)[nH]2)cc1.Cl, Cn1nccc1C(=O)NCCNCc1ccc(-c2ccc(-c3nc4cc(C(F)(F)F)ccc4[nH]3)s2)cc1.O=C(O)C(F)(F)F is higher in Inhibition: 25% for the first, 48% for the second.

CCN(CC)c1nc(Nc2cc(C)ccc2C)nc(Nc2ccccc2O)n1 was tested, and the Inhibition was 0%.
